Holding throughout (assay): NCI-60 one-dose screen, 48 h (100 = growth as untreated, 0 = no growth, -100 = all killed)
One assay relates to HCT-15 colon. Conditions: 10 µM.
In a further assay the test system is HT29 colon. Conditions: 10 µM.
For a further assay, the system named is SNB-75 CNS. Conditions: 10 µM.
The test system of a further assay is U251 CNS. The note with it: 10 µM.
A further assay concerns PC-3 prostate. Conditions: 10 µM.
The subject of a further assay is SK-MEL-5 melanoma. The note with it: 10 µM.
A further assay has as its system UACC-62 melanoma. The note with it: 10 µM unless noted.
Another assay has as its system LOX IMVI melanoma. The note with it: 10 µM.
The next assay deals with SK-MEL-28 melanoma. Conditions: 10 µM.

Compounds without any hit were thinned out: in the full panel of roughly 83,000, 20% have a hit.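 Testing used 96-well plates and a 48-hour single-concentration exposure. Example: -40 means 40% of the starting cells died.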 A number with no mark means an inactive call. The source made the active and inactive calls. Rule for the calls: active = growth percent below 10; inactive = the rest.

Regarding `CC(C)NC(=O)OCc1c(COC(=O)NC(C)C)c(-c2ccc(Cl)c(Cl)c2)n2c1SCC2`, the growth is 47.6% in the assay on HCT-15 colon; 62.1% with HT29 colon; 27.8% in the assay with SNB-75 CNS; 43.3% in the assay with U251 CNS; 61.3% in the assay with PC-3 prostate; 67.7% in the assay on SK-MEL-5 melanoma. Further, the growth is -19.3% (active) with UACC-62 melanoma, 19.1% in the assay with LOX IMVI melanoma and 92.8% with SK-MEL-28 melanoma.

On to `CCCCC(CC)COC(C)=O` (configuration not stated), for which the growth was 109% in the assay on HCT-15 colon; 111% in the assay with HT29 colon; 91.2% in the assay with SNB-75 CNS; 99.6% in the assay on U251 CNS; 97% in the assay with PC-3 prostate; 105% with SK-MEL-5 melanoma. Further, the values for the growth in the assay with UACC-62 melanoma, with LOX IMVI melanoma and with SK-MEL-28 melanoma were 103%, 97.4% and 108%, respectively.

On to `OCCN(CCO)C(=S)S`, for which the growth was 104% with HCT-15 colon; 113% in the assay with HT29 colon; 129% with SNB-75 CNS; 102% in the assay with U251 CNS; 104% in the assay on PC-3 prostate; 94.8% in the assay with SK-MEL-5 melanoma. Besides, the growth is 91.7% in the assay on UACC-62 melanoma, 107% in the assay on LOX IMVI melanoma and 113% with SK-MEL-28 melanoma.

Take `CC(=O)OCCC(C)CCC=C(C)C` (configuration not stated): the growth with HCT-15 colon was 92.5%; with HT29 colon it was 105%; in the assay with SNB-75 CNS it was 95.9%; with U251 CNS, 102%; in the assay on PC-3 prostate, 92.3%; in the assay on SK-MEL-5 melanoma it was 101%. For the same molecule, the growth in the assay on UACC-62 melanoma is 97.8%; in the assay with LOX IMVI melanoma, 103%; in the assay on SK-MEL-28 melanoma, 113%.

With `c1csc(-c2cc(-c3cc(-c4cccs4)[nH]n3)n[nH]2)c1`, the growth in the assay with HCT-15 colon was 98.9%; with HT29 colon it was 106%; in the assay with SNB-75 CNS, 128%; in the assay with U251 CNS, 106%; in the assay with PC-3 prostate, 87.3%; in the assay with SK-MEL-5 melanoma, 99.2%. Further, the growth in the assay on UACC-62 melanoma is 84.4%; in the assay with LOX IMVI melanoma it was 87.2%; with SK-MEL-28 melanoma, 105%.

With `CCS(=O)(=O)CCCl`, the growth in the assay with HCT-15 colon is 91.8%; with HT29 colon, 110%; with SNB-75 CNS it was 123%; in the assay with U251 CNS, 102%; with PC-3 prostate, 99.5%; with SK-MEL-5 melanoma, 94.3%. In addition, the growth in the assay with UACC-62 melanoma is 85.1%; in the assay on LOX IMVI melanoma it was 81.7%; in the assay on SK-MEL-28 melanoma, 106%.

Take `COC(=O)c1[nH]c(=O)c(C#N)c(C(=O)OC)c1C(=O)c1ccccc1`: the growth in the assay on HCT-15 colon is 98.1%; in the assay with HT29 colon, 113%; in the assay on SNB-75 CNS it was 85.6%; with U251 CNS it was 96.8%; with PC-3 prostate it was 103%; in the assay with SK-MEL-5 melanoma, 100%. The growth with UACC-62 melanoma was 88.6%; in the assay on LOX IMVI melanoma, 89.9%; in the assay with SK-MEL-28 melanoma, 101%.

In the case of `COc1ccc(-c2cc(-c3cc(-c4ccc(OC)cc4)nc(N)n3)nc(N)n2)cc1`, the growth in the assay with HCT-15 colon is 103%; in the assay with HT29 colon, 105%; in the assay on SNB-75 CNS, 91.4%; in the assay with U251 CNS it was 101%; in the assay with PC-3 prostate, 96.5%; in the assay on SK-MEL-5 melanoma it was 97.1%. For the same molecule, the growth was 91.4% in the assay on UACC-62 melanoma, 95% in the assay on LOX IMVI melanoma and 103% in the assay on SK-MEL-28 melanoma.

In the case of `Nc1nc2c(c(-c3nc(N)nc4c3CCc3ccccc3-4)n1)CCc1ccccc1-2`, the growth with HCT-15 colon was 104%; in the assay with HT29 colon, 112%; with SNB-75 CNS, 98.8%; in the assay with U251 CNS, 114%; in the assay on PC-3 prostate, 86.9%; in the assay with SK-MEL-5 melanoma, 99.3%. For the same molecule, the values for the growth in the assay with UACC-62 melanoma, in the assay on LOX IMVI melanoma and in the assay on SK-MEL-28 melanoma were 94.6%, 98.3% and 115%, respectively.

Regarding `CSc1[nH]c(=O)ncc1F`, the growth in the assay on HCT-15 colon is 100%; with HT29 colon, 112%; in the assay with SNB-75 CNS it was 102%; in the assay on U251 CNS it was 100%; with PC-3 prostate, 96.5%; in the assay on SK-MEL-5 melanoma, 101%. The growth with UACC-62 melanoma is 92.8%; with LOX IMVI melanoma, 95.8%; in the assay on SK-MEL-28 melanoma it was 111%.

On to `CC(=O)Nc1c(C)cc(C)cc1C`, for which the growth in the assay with HCT-15 colon is 102%; in the assay with HT29 colon, 119%; with SNB-75 CNS, 89.2%; in the assay with U251 CNS, 99.3%; with PC-3 prostate it was 103%; in the assay on SK-MEL-5 melanoma, 100%. Further, the results for the growth in the assay with UACC-62 melanoma, with LOX IMVI melanoma and in the assay with SK-MEL-28 melanoma were 107%, 96.9% and 112%, respectively.

For the molecule `Cc1ccc(/C=C2\SC(=S)N(c3ccc(F)cc3)C2=O)o1`, the growth with HCT-15 colon was 88.1%; in the assay on HT29 colon, 70.6%; with SNB-75 CNS it was 24.7%; in the assay on U251 CNS it was 61%; in the assay on PC-3 prostate, 96.1%; with SK-MEL-5 melanoma, 88.2%. For the same molecule, the growth is 85.2% with UACC-62 melanoma, 68.8% in the assay on LOX IMVI melanoma and 100% in the assay on SK-MEL-28 melanoma.

Regarding `N#CC1(Nc2ccc3c4c(cccc24)CC3)CCCCC1`, the growth with HCT-15 colon was 106%; in the assay with HT29 colon, 89.1%; in the assay with SNB-75 CNS, 78.6%; in the assay on U251 CNS, 99.8%; in the assay on PC-3 prostate it was 90.8%; in the assay with SK-MEL-5 melanoma, 91.6%. Moreover, the growth in the assay with UACC-62 melanoma is 106%; in the assay on LOX IMVI melanoma, 97.6%; with SK-MEL-28 melanoma, 103%.

Values taken from PubChem BioAssay (NCI).
